# Assay outcomes deposited in PubChem by National Center for Advancing Translational Sciences (NCATS).
# IL1B secr inh = inflammasome signaling inhibition, IL-1 beta readout; THP-1 LPS/ATP IL-1B secretion, AlphaLISA, 16 h; active compounds read low; activity change, % at 57.5 µM; hit rate 4.7% among 360,000; in the data active means activity change below about -50%; inconclusive means mostly about -30% to -49%
#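 THP-1 cells pretreated 1 hr with compounds (up to 57.5 uM final), then stimulated with LPS (250 ng/mL final) plus ATP (1.25 mM final); secreted IL-1B measured by AlphaLISA after 16 hr, decreased signal indicating inhibition.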
# HT1080 IDH1KD tx = HT-1080 IDH1 knockdown cell toxicity (counter line) | HT-1080 IDH1 knockdown viability, ATP luminescence, 48 h | Potency, µM (titrated, usually from 46.1 µM), for inactives: at the top dose activity, negative = toxicity, usual class: cytotoxic | hit rate 2% among 360,000;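 further: potency means the concentration at half of the fitted maximal effect; 0% = DMSO wells and -100% = cell-free medium wells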
#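 % activity derives from luminescence (CellTiter-Glo), normalised to DMSO and no-cell wells. HT-1080-IDH1KD cells, 750/well, had 48 h compound exposure at 37 °C.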
# TDP1 cell noCPT = qHTS for Inhibitors of human tyrosyl-DNA phosphodiesterase 1 (TDP1): qHTS in cells in absence of CPT; DT40 Tdp1-/- hTDP1 cells, no CPT, ATP luminescence, 48 h; Potency, µM (highest dose often 46.2 µM), inactives show top-dose activity change, negative = growth inhibition, hits mostly inhibitors; hit rate 15% among 420,000; AID 686978, 2013; further: potency means the concentration at half of the fitted maximal effect; nearly all actives have a fitted effect of over 55% in size
#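 DT40 Tdp1-/-;hTDP1 cells, no CPT (DMSO vehicle only), 400 cells/well; compounds pin-transferred; ≥48 hr, 37 °C; CellTiter-Glo 30 min RT dark, luminescence read.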
# DT40 TDP1 CPT = DT40-hTDP1 cell growth loss with CPT; chicken DT40 Tdp1-/-;hTDP1 cells + 20 nM CPT, ATP luminescence, 48 h; Potency, µM (series often up to 46.2 µM), inactives show top-dose activity change, negative = growth inhibition, actives largely listed as inhibitors; hit rate 12% among 420,000; further: potency means the concentration at half of the fitted maximal effect; nearly all actives have a fitted effect of over 55% in size
#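 Chicken DT40 Tdp1-/- cells complemented with human TDP1, 400 cells/well, exposed to compounds plus 20 nM camptothecin for at least 48 h at 37 C; viability read as ATP content by CellTiter-Glo luminescence.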
# HT1080-NT tox = kills 2HG-producing HT-1080-NT fibrosarcoma cells; Potency, µM (titrated, usually from 46.1 µM), for inactives: at the top dose activity, negative = less viability, hits mostly cytotoxic; HT-1080-NT fibrosarcoma viability, CellTiter-Glo ATP luminescence, 48 h; hit rate 1.6% among 360,000;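 further: NT is the 2HG producing partner of a matched IDH1 knockdown line; potency means the concentration at half of the fitted maximal effect; 0% = DMSO-treated cells and -100% = media-only wells without cells; nearly all actives have a fitted effect of over 55% in size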
#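 Viability by CellTiter-Glo luminescence after 48 h compound exposure at 37C of HT-1080-NT cells (750/well, RPMI, 5% FBS). % activity scaled between DMSO wells and medium-only wells, then curve-fitted and categorized by curve class.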
# 12-LOX inh = ALOX12 (human) lipoxygenase inhibition | hit rate 1.1% among 580,000 | AID 1671190 | P18054 | purified 12hLO, xylenol orange hydroperoxide absorbance | Potency, µM (highest dose often 108 µM), inactives show top-dose activity change, negative = inhibition, most hits filed as inhibitors; further: potency means the concentration at half of the fitted maximal effect
# Target sequence (P18054 whole entry, looked up): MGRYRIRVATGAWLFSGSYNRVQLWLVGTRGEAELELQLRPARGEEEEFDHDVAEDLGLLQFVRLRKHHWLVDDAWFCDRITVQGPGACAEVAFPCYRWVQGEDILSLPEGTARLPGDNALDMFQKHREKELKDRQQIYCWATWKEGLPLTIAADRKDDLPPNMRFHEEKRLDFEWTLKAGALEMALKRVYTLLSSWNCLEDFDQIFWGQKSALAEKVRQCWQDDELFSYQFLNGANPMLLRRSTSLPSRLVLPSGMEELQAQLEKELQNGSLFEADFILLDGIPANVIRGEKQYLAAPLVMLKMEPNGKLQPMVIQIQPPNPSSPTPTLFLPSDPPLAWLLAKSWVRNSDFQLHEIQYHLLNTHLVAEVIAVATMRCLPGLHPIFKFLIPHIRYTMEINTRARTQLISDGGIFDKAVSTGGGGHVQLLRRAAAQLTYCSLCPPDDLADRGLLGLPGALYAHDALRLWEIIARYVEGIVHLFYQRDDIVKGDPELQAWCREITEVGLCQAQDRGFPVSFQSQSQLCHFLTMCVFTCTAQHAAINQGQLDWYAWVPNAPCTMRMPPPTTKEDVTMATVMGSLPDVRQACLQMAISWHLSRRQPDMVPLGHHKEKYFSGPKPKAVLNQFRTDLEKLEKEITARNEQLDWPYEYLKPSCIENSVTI
#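 Purified human 12hLO at 150 nM in 25 mM Hepes, 0.01% Triton X-100, pH 7.0, preincubated 15 min at room temperature with compound. Reaction started with 40 uM arachidonic acid, 30 min at room temperature. Hydroperoxide measured by Fe-xylenol orange, 573/405 nm absorbance ratio.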
# Numbers without * were called inactive; ? = inconclusive; . = no result given; [ ] = another dose, or the depositor's remark. Many of the other results were omitted from the sample, so hits are more common in it than they were. Unless noted, the call rests on the fitted dose curve; in most records, active means well fitted curve in the direction sought with a large enough effect; inconclusive means small, poorly fitted or top-dose-only effect, or another doubt; inactive means no such curve, though single readings can be large; an effect the other way counts as inactive or inconclusive. Unless noted, on the % scale 0 is the no-effect control and ±100 the full control effect.
SMILES,IL1B secr inh,HT1080 IDH1KD tx,TDP1 cell noCPT,DT40 TDP1 CPT,HT1080-NT tox,12-LOX inh
c1ccc(OCc2nn3c(CN4CCOCC4)nnc3s2)cc1,.,.,.,.,.,10µM*
CONC(=O)COc1ccc(C#N)cc1,.,.,.,.,.,7%
CCOc1ccccc1NC(=O)c1nc2ccccc2nc1N1CCOCC1,.,.,.,.,.,-24%
NC(=O)C1CCCc2c1[nH]c1ccc(Cl)cc21 (stereo not drawn),.,.,.,.,.,-20%[57.4 µM]
COc1ccc(NC(=O)CN(C)C(=O)c2cc(-c3ccccc3)nc3ccccc23)cc1,?,-1%,15µM*,?,-8%,?
Cc1ccc(-c2csc(N3CCC[C@@H]3C(=O)NCCn3c(-c4ccncc4)nc4ccccc43)n2)cc1,?,-23%,13µM*,?,-29%,7%
CCOc1ccc(NC(=O)C2CCN(c3nc4ccccc4nc3OC)CC2)cc1,.,.,.,.,.,4%
CC1CCC2(CC1)NC(=O)N(CC(=O)Nc1cccc(S(=O)(=O)N3CCOCC3)c1)C2=O (stereo not drawn),22,-2%,2%,-12%,-5%,-6%
COc1ccc(CC(=O)Nc2cccc(/C(C)=N/NC(=O)C3(C)CC3(Br)Br)c2)cc1 (stereo not drawn),26,-15%,?,16µM*,4%,4%
COc1ccc(CCNC(=O)c2ccc3c(c2)N(Cc2ccccc2F)C(=O)c2ccccc2S3(=O)=O)cc1OC,.,.,10µM*,16µM*,.,-22%
COc1ccc(NC(=O)c2cc(-c3ccc(F)cc3OC(C)C)n[nH]2)c(OC)c1,-27,12%,?,?,15%,4%
CCOP(=O)(OCC)c1nc(Cc2ccc(Cl)cc2)oc1NCc1ccco1,.,.,.,.,.,-3%
Cn1c(/C(C#N)=C/c2cccc(O)c2)nc2ccccc21,-62*,-19%,?,21µM*,-8%,-9%
COc1cccc(-n2c(SCC(=O)Nc3cc(C)ccc3C)nc3c(oc4ccccc43)c2=O)c1,.,.,13µM*,?,.,-22%
Cc1cccc(C)c1NC(=O)c1nc2ccccc2nc1N1CCN(C)CC1,.,.,.,.,.,5%
COc1ccc2nc(NC(=O)c3cc(-c4ccccc4)on3)sc2c1,.,.,.,.,.,5%
C[C@H](CO)N1C[C@H](C)[C@H](CN(C)C(=O)Nc2ccc(F)cc2)OCc2ccccc2-c2c(n(C)c3ccccc23)C1=O,26,-19%,13µM*,15µM*,-18%,-1%
Cc1cc(C)cc(C(N)=Nc2cccc(C#N)c2)c1,-13,3%,?,10%,-2%,-2%
CSc1ccccc1OCc1cc(C(=O)NCCN2CCCc3ccccc32)no1,-10,12µM*,15µM*,?,-24%,-11%
Cc1ccc(OCC(=O)N/N=C/c2ccc([N+](=O)[O-])o2)cc1,-25,?,13µM*,16µM*,?,2%
COc1ccc2nc3oc(C(=O)Nc4cccc(C(F)(F)F)c4)cc3cc2c1,.,.,12µM*,13µM*,.,-5%
Cc1cc(CNC(=O)[C@@H]2CCC[C@@H](NCC3CC3)CN(C)C(=O)C2)no1,.,.,.,.,.,16%[176 µM]
COc1ccc(-c2nsc(NC(=O)C(C)Oc3ccc(Cl)c(C)c3)n2)cc1 (stereo not drawn),.,.,?,23µM*,.,-13%
Cn1c(=O)c2c(ncn2CC(=O)c2ccc(O)cc2)n(C)c1=O,.,.,.,.,.,-22%
CCOC(=O)C1=C(c2ccccc2)NC(=S)NC1c1ccc(C)c([N+](=O)[O-])c1 (stereo not drawn),57,-16%,16µM*,23µM*,-20%,-4%
N/C(CCS(=O)(=O)c1ccc(Cl)cc1)=N\OC(=O)c1ccc(Cl)cc1,?,-7%,21µM*,?,-14%,40%
